These results are taken from PubChem BioAssay (NCATS).

Assay in all cases: qHTS profiling for inhibitors of Plasmodium falciparum proliferation (AID 504749); also: nearly all actives have a fitted effect of over 60% in size
Conditions in all cases: P. falciparum in erythrocytes, SYBR Green DNA, 72 h; series mostly up to 28.7 µM
A general note: In qHTS, concentration-response curves come from the screen itself.

In one assay the test system is CP201. Summed up:
(§1)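 Readout was DNA-dye fluorescence from lysed cultures, ex 485/em 535 nm. Parasitized red cells had grown 72 h with compound; data scaled between 0.29 uM artemisinin and DMSO wells and corrected using vehicle-only plates.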

The test system of another assay is CP211. Summed up: as §1
The next assay has as its system CP237. Summed up:
as §1

A further assay deals with CP185. Summed up: as §1
In the next assay the test system is CP192. Summed up: as §1
The next assay has as its system CP194. Summed up:
as §1

For a further assay, the system named is CP203. Summed up:
as §1

For a further assay, the system named is CP215. Summed up:
as §1

The subject of the next assay is CP217. Summed up:
as §1

The next assay deals with CP191. Summed up: as §1

Results filed as inconclusive are left out. Calls of active or inactive are those of the source. Calls follow the shape of the dose curve; as a rule, active = well fitted inhibition curve with a large enough effect; inconclusive = small, poorly fitted or top-dose-only effect; inactive = flat fitted curve, though single readings scatter.
Potency is read from the fitted curve at half-maximal effect.

Consider `CSc1ccc2c(c1)N(CCC1CCCCN1C)c1ccccc1S2` (stereo unspecified), for which the Potency result with CP201 and in the assay on CP211 was “inactive” throughout. The Potency in the assay on CP237 was 10 µM (active).

Regarding `CCCc1c(OCCCCc2nn[nH]n2)ccc(C(C)=O)c1O`, the Potency entry with CP185, with CP192, in the assay with CP194, in the assay on CP201, with CP203 and in the assay with CP211 was “inactive” each time. In addition, the Potency entry in the assay with CP215, with CP217 and with CP237 was “inactive” in each case.

For the compound `OCCN1CCN(CCCN2c3ccccc3Sc3ccc(Cl)cc32)CC1`, the Potency in the assay with CP191 was 3.16 µM (active). The Potency entry with CP192 was “inactive”.

For `Oc1cn2c(n1)Nc1ccc(Cl)c(Cl)c1C2`, the Potency entry with CP185, with CP191, in the assay with CP192, in the assay on CP194, with CP203 and with CP211 was “inactive” throughout. Further, the Potency result with CP215, with CP217 and in the assay on CP237 was “inactive” throughout.

For the compound `C[C@H](N)[C@H](O)c1cccc(O)c1`, the Potency entry with CP185, with CP191, in the assay on CP192, with CP194, in the assay on CP201 and with CP211 was “inactive” throughout. The Potency entry in the assay with CP215, in the assay on CP217 and in the assay on CP237 was “inactive” each time.

As to `OCc1cc(C(O)CNCCCCCCOCCCCc2ccccc2)ccc1O` (stereo unspecified), the Potency result with CP185, in the assay with CP192, in the assay with CP194, in the assay with CP201 and in the assay on CP217 was “inactive” in each case.

Take `CCN(CC)CCNC(C(=O)OCCC(C)C)c1ccccc1` (stereo unspecified): the Potency in the assay with CP203 was 9.53 µM (active); in the assay on CP237 it was 3.16 µM (active). The Potency result in the assay on CP211 is “inactive”.

In the case of `CN(C)CCCN1c2ccccc2Sc2ccc(Cl)cc21`, the Potency entry in the assay with CP201 was “inactive”. In addition, the Potency in the assay on CP215 is 15.1 µM (active).

As to `CC(=O)c1ccc2c(c1)N(CCCN(C)C)c1ccccc1S2`, the Potency result in the assay on CP185, in the assay with CP191, in the assay with CP192, in the assay with CP201, with CP211 and with CP215 was “inactive” each time. The Potency result with CP217 and in the assay with CP237 was “inactive” throughout.

As for `CNCCC(Oc1ccc(C(F)(F)F)cc1)c1ccccc1` (stereo unspecified), the Potency entry in the assay on CP185, with CP192, in the assay with CP201, with CP211, in the assay on CP217 and in the assay with CP237 was “inactive” each time.

Consider `Cc1ccc(C(C)C)cc2c(C)ccc1-2`, for which the Potency result in the assay with CP185, with CP191, in the assay with CP192, with CP194, with CP201 and in the assay with CP211 was “inactive” in each case. Besides, the Potency entry in the assay with CP217 and with CP237 was “inactive” each time.

Take `CN1CCCCC1CCN1c2ccccc2Sc2ccc(S(C)=O)cc21` (stereo unspecified): the Potency result in the assay on CP185, with CP192, in the assay on CP201 and with CP217 was “inactive” throughout. In the assay on CP215, the Potency was 15.1 µM (active).

For `CNCCCC1c2ccccc2C=Cc2ccccc21`, the Potency entry in the assay with CP185, with CP192, with CP201, in the assay with CP211 and with CP237 was “inactive” each time.

As for `c1ccc(CN(CC2=NCCN2)c2ccccc2)cc1`, the Potency entry in the assay on CP191, with CP192, with CP201, in the assay with CP211 and in the assay on CP217 was “inactive” throughout.

As to `Cc1cc(O)cc2c1O[C@](C)(CCC[C@H](C)CCC[C@H](C)CCCC(C)C)CC2`, the Potency result in the assay with CP185, in the assay on CP191, in the assay on CP192, in the assay on CP194, in the assay on CP201 and in the assay with CP211 was “inactive” each time. Further, the Potency result with CP217 is “inactive”.

As to `CC(C(O)c1ccc(O)cc1)N1CCC(Cc2ccccc2)CC1` (stereo unspecified), the Potency in the assay on CP185 was 8.91 µM (active); in the assay with CP191 it was 7.94 µM (active); in the assay with CP194, 15.1 µM (active); in the assay with CP203, 12 µM (active); in the assay on CP237, 8.91 µM (active).
